According to PubChem BioAssay AID588827 (Broad Institute, 2011):
Hit rate of the full screen: of about 2,400 compounds, about 20 (0.8%) were called active. Roughly 19% stayed inconclusive and do not appear here.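 Rule for the calls: active = fitted half-maximal concentration for signal decrease at or below twice the top tested dose, in every repeat run; inconclusive = repeat runs disagree, or flat partial inhibition, or poor fit; inactive = all runs flat, wrong-direction or potency beyond limit.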 Only a sample is shown. Entries with a potency or affinity are not part of this list.

experiment: GFP reporter loss versus dox-driven RFP – NIH3T3 R4 cells, cherry-pick, set 4, dose response (AID 588827); settings: NIH3T3 R4 HSF-1 GFP reporter, heat shock, 48 h; series mostly up to 19.5 µM; activity change, negative = inhibition: at the top concentration;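 note: 0% = neutral control wells and -100% = didemnin B at 400 nM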

Activity change, negative = inhibition, inactive:
O=C(CCCc1nc(-c2ccccc2Cl)no1)NC1CCCC1 8.17%
COc1ccc(CC(C)Nc2cccc(SC)c2)cc1 (stereo unspecified) -7.7%
O=C(CN(Cc1ccccc1Cl)S(=O)(=O)c1ccc(Cl)cc1)N/N=C/c1ccc(C(=O)O)cc1 2.93%
Cc1ccc(N=Nc2ccc3ccccc3c2O)cc1 6.26%
C=CCn1c(=NC(=O)C2CC2)sc2cc(NC(C)=O)ccc21 2.06%
CCCCNC(=O)C(=O)N/N=C/c1ccc(C(=O)OC)cc1 -8.74%
O=c1cc(-c2ccccc2)c2ccc(O)cc2o1 -13%
CC(=O)c1ccc(NC(=O)C2CCN(S(=O)(=O)c3cccc4cccnc34)CC2)cc1 -9.15%
COc1ccc(NC(=S)Nc2ccc(F)cc2)c(OC)c1 -12.6%
O=C(CSc1ccc(Br)cc1)Nc1ccccc1N1CCOCC1 -9.45%
COc1cc(C(=O)N2CCSCC2)ccc1OC1CCN(C(C)=O)CC1 -1.88%
COc1ccccc1Oc1ccc2c(c1)C(=O)N(c1ccc(Br)c3cccnc13)C2=O -24.3%
Cc1c(Cl)cccc1NC(=O)Nc1cnccn1 -29.6%
CCN(CC)c1ccc(CNc2nc3ccccc3n2CCN2CCOCC2)cc1 -31.2%
CN(C(=O)c1ccc2c(c1)SC1=NS(=O)(=O)CCN12)C(c1ccccc1)c1ccccc1 4.39% [at 10 µM]
O=c1o[nH]c(-c2ccccc2)c1-c1ccccc1 5.38%
O=C(Nc1cccc(Cl)c1)N1CCOCC1 -24.5%
CCOC(=O)C1(Cc2ccc(OC)cc2)CCN(C(=O)c2csc(C)n2)CC1 -3.83%
Cc1ccccc1-c1nc2sc3c(c2c(=O)n1N)CCCC3 -10.4%
Cn1c(=O)cc(SCC(=O)N2CCN(C(=O)c3ccco3)CC2)c2ccccc21 -11.5%
Cc1[nH]c2ccccc2c1C(C[N+](=O)[O-])c1cccs1 (stereo unspecified) -1.12%
COc1cccc(-c2cc3nc4c(c(NCC(C)(C)CN(C)C)n3n2)CCCC4)c1 -15.6%
CCOc1ccc(NC(=O)C2CCCN(c3nn4c(=O)cc(C)nc4s3)C2)cc1 (stereo unspecified) 9.81%
Cc1ccc2nc(-c3ccccc3NC(=O)CCC(=O)O)c(=O)[nH]c2c1 11.3%
N#CC1=C(N)Oc2cc(N)ccc2C1c1ccccc1Cl (stereo unspecified) -13.4%
Cc1cc(Nc2ccc3c(c2)OCCO3)c2cc(Cl)ccc2n1 -28.1%
CCn1nc(C)c(/C=N/NC(=O)c2c[nH]c3ccccc23)c1C 4.32%
N#Cc1c(N)nc(SCc2ccncc2)c(C#N)c1-c1cccs1 -23%
CCOc1ccc(N(CC(=O)NC2CCCCC2)C(=O)CCC(=O)Nc2nc(C)cs2)cc1 -1.1%
CCSc1nnc(-c2ccc(S(=O)(=O)NCc3cccs3)cc2)o1 -22.9%
O=C(c1cc2c(s1)-c1ccccc1OC2)N1CCN(c2ccccc2)CC1 -1.28%
Cc1cc(/C=C2/C(=O)NN(c3ccccc3)C2=O)c(C)n1-c1ccc(O)cc1 -1.39%
C/C(=N\Nc1nncc2ccccc12)c1ccc(Cl)c([N+](=O)[O-])c1 4.2%
Cc1cc(Cl)ccc1OCCCC(=O)N1CCOCC1 4.58%
CCC(NC(=S)NC1CCCCC1)c1ccccc1 (stereo unspecified) 3.39%
CCN(CC(=O)Nc1c(F)cccc1F)C(=O)Cc1n[nH]c(=O)c2ccccc12 -8.1%
COC(=O)C1=C(C)N(CCCC(=O)O)C(=O)NC1c1ccc(C#N)cc1 (stereo unspecified) -11.5%
O=C(CN1CCCCC1)Nc1cccc2c1OCO2 -20.8%
CC(CN1CCOCC1)OC(=O)C(c1ccccc1)c1ccccc1 (stereo unspecified) 3.47%
O=C(O)CSCC(=O)Nc1ccc(C2CCCCC2)cc1 -19.7%
Cc1ccnc(NC(c2ccsc2)c2ccc3ccc(C)nc3c2O)c1 (stereo unspecified) 77.1%
COc1ccc2nnc(-c3ccc(C(F)(F)F)cc3)n2n1 -29%
O=C1CCCC/C1=N\Nc1ccc(C2CCCCC2)cc1 -12.6%
COc1ccc(C(=O)C2CCCN(S(=O)(=O)c3ccccc3F)C2)c(C)c1 (stereo unspecified) -19.3%
Cc1cc(S(=O)(=O)N2CCN=C2c2ccccc2)c(C)cc1Cl -13.8%
COc1cc(/C=N/N=C2/C(=O)Nc3ccccc32)cc(OC)c1O -6.39%
O=C(NCc1ccco1)C(=O)NCC(c1ccco1)N1CCOCC1 (stereo unspecified) -10.2%
CCOC(=O)C1(CCOc2ccccc2)CCN(Cc2cccc(-n3cccn3)c2)CC1 19%
CC(=O)N/N=C(\C)CC(=O)NC(C)(C)C 6.32%
C=CCn1c(C)cc(C(=O)CSc2nnc(NC(C)C)s2)c1C -14.3%
CCCCN1CNC(=S)N(c2ccc(C(=O)OCC)cc2)C1 -9.47%
COc1ccc(-c2oc3ccccc3c2C(=O)Oc2ccccc2)cc1 0.138%
Cc1ccc(-c2nn(-c3ccccc3)cc2CN(C)C(=O)CCC(=O)O)cc1C -15.5%
O=[N+]([O-])c1cccc(-c2nnc(-c3ccccc3)o2)c1 -13.4%
Cc1ccc(C(=O)N/C(=C/c2ccco2)C(=O)Nc2cccc(C(=O)O)c2)cc1 -3.67%
Cc1cccc(OCC(=O)Nc2cccc(C(=O)NCC(C)C)c2)c1 -11.5%
COc1ccc(C2NS(=O)(=O)N=C2N)cc1 (stereo unspecified) -1.94%
CC(=O)C1C(=O)c2c(cccc2[N+](=O)[O-])C1=Nc1ccc(S(N)(=O)=O)cc1 (stereo unspecified) -10.1%
CCOC(=O)N1CCN(S(=O)(=O)c2ccc3c(c2)OCC(=O)N3)CC1 -10.4%
Cc1ccc(-c2cn(-c3ccccc3)c(=S)[nH]2)cc1C -10%
O=C(Nc1ccccc1N1CCCCC1)C1CCN(C(=O)c2ccc(Cl)cc2)CC1 -15.7%
CCOC(=O)c1c(NC(=O)CSc2nnc(-c3c[nH]c4ccccc34)n2C)sc2c1CCCC2 -23.8%
O=C(NCCCn1ccnc1)C(=O)NCC1OCCN1S(=O)(=O)c1cc(F)ccc1F (stereo unspecified) -8.72%
O=C(O)CCSc1nnc(-c2ccc3c(c2)OCO3)o1 1.52%
Cc1c(C(=O)c2no[n+]([O-])c2C(=O)c2cnn(C)c2C)cnn1C 12.6%
O=S(=O)(Nc1cccc(Oc2cnccn2)c1)c1ccc(F)cc1 -8.07%
CCOc1cc(/C=N/NC(=O)c2cccc(S(=O)(=O)N3CCOCC3)c2)ccc1OCC(=O)N(C)C -8.98%
Cc1ccc(-c2cc3c(N=O)c4ccccc4c-3n[nH]2)cc1 9.74%
CCCN(CCC)C(=O)CSc1nc2ccsc2c(=O)n1NC(=O)c1ccccc1 -0.911%
COc1cccc(C(c2sc3nc(C)nn3c2O)N2CCN(C(=O)c3ccco3)CC2)c1 (stereo unspecified) -17.6%
Cn1c(=O)c2ccccc2n(Cc2ccccc2Cl)c1=O -29.6%
O=C(CCl)NC(Cc1ccccc1)c1ccccc1 (stereo unspecified) 9.09%
COC(=O)c1cc(S(=O)(=O)NCCc2ccccc2)c[nH]1 -14.9%
O=C(CCl)N=c1sccn1Cc1ccc(Cl)cc1Cl -29.8%
Cc1ccc(S(=O)(=O)N2CCN(CC(=O)N/N=C\c3ccncc3)CC2)cc1 -9.13%
O=C(O)c1ccc2nc(-c3ccccc3)sc2c1 -4.16%
Cn1c(=O)c2c(SCC(=O)N3CCCc4ccccc43)nc(C3CC3)nc2n(C)c1=O -16.5%
Cc1ccc(C)c(NC(=O)COc2coc(CN3CCc4ccccc4C3)cc2=O)c1 -27.9%
Cc1ccc2[nH]c(=O)c(CN(C(=O)c3cccc([N+](=O)[O-])c3)C(C)C)cc2c1 -24.7%
O=C(Nc1ccc(S(=O)(=O)N2CCOCC2)cc1)c1ccc(Cl)cc1Cl -21.7%
COC(=O)c1nn(-c2ccc3c(c2)CCN3C(C)=O)cc1O 21.1%
Cc1cc(C)c2[nH]c(=O)c(C(c3nnnn3CC3CCCO3)N3CCC(C)CC3)cc2c1 (stereo unspecified) -26.5%
N=C(N)SCc1ccccc1Cl 19.3%
COc1ccc(C(=O)NCc2nnc(SCC(=O)N3CCC(C)CC3)o2)cc1OC -11.6%
O=C(Cn1nc2ccccc2n1)N/N=C/c1cc([N+](=O)[O-])ccc1O 6%
O=C(Oc1ccccc1Cl)c1ccc(-n2cncn2)nc1 -8.84%
COc1ccc(S(=O)(=O)N2CCCCCC2)cc1C(=O)OCC(=O)NC(C)(C)C -11.8%
Nc1ccccc1-c1nc2ccccc2s1 -7.02%
O=C(N1CCCCC1)N1CCN(S(=O)(=O)c2ccccc2)CC1 -11.3%
COc1ccc(S(=O)(=O)N2CCCC2)cc1C(C)C -16.1%
Cc1nc2sccn2c(=O)c1S(=O)(=O)Nc1ccc(N2CCOCC2)c(Cl)c1 -25.3%
COC(=O)c1cccc(NC(=O)CN2CCN(Cc3ccccc3)CC2)c1 2.65%
CN1CCc2c(sc(/N=C/c3cc(C(C)(C)C)ccc3O)c2C#N)C1 3.37%
COc1ccc2[nH]c3c(=O)n(CCCN4CCOCC4)cnc3c2c1 -12.4%
CCO/C(C)=C1/SC(=S)NC1=O 3.62%
c1ccc(OCCSc2nc3ccccc3o2)cc1 -18%
COc1cc(NC(=O)c2cc(C)nc3ccccc23)cc(OC)c1 -25.1%
COc1cccc(C(=O)c2c[nH]c(C(=O)NCc3ccco3)c2)c1 -5.49%
COc1ccc(CNC(=O)c2cnc3scc(C)n3c2=O)cc1 -20.1%
COc1ccc(Cl)cc1C(=O)NCC(=O)OCc1ccccc1 8.73%
O=C(CCNC(=O)c1ccc(Cl)cc1)Nc1ncccc1O -4.94%
CCCCOC(=O)CSCC(=O)Nc1cc(C)on1 2.2%
CCN(CC)S(=O)(=O)c1ccc2c(c1)c(=O)c(C(=O)NCc1ccco1)cn2C -6.4%
CC(=O)N(c1ccc2oc(=O)sc2c1)S(=O)(=O)c1ccc(C(=O)O)cc1 -1.71%
CCOC(=O)c1cc(S(=O)(=O)N2CCc3ccccc32)cn1C -12.5%
Fc1ccccc1N1CCN(Cc2cc(-c3ccccc3)on2)CC1 -10.8%
CCc1ccccc1NC(=O)CSc1nnc(-c2ccncc2)o1 -11.8%
COCCNC(=O)C(OC(=O)c1cccs1)c1ccccc1 (stereo unspecified) 2.58%
COc1ccc(CCNC(=O)CN(c2ccc(OC)c(OC)c2)S(C)(=O)=O)cc1OC -22.4%
CCC(NC(=S)NCc1ccccc1)C(=O)O (stereo unspecified) 29.3%
CCOCCn1c(SCC(=O)OCc2ccccc2)nc2c1c(=O)[nH]c(=O)n2C -11.3%
CC(C)c1nc2ccccc2c2nnc(SCC(=O)NCc3ccco3)n12 -7.5%
CC(=O)Nc1ccc(-c2cn3c(n2)SCC3)cc1 -4.99%
CC1(C)Cc2nc3[nH]c(=S)n(-c4ccccc4)c(=O)c3cc2CO1 -13.3%
Cc1ccc(S(=O)(=O)c2ccc(Oc3ccccc3)cc2)cc1 -11%
CC1CCCN(c2ncnc3c2cnn3-c2ccc(Cl)cc2)C1 (stereo unspecified) -10.3%
COc1ccc(Cn2nnnc2C(c2cc3cccc(C)c3[nH]c2=O)N2CCN(C)CC2)cc1 (stereo unspecified) 7.29%
CC(C)c1ccc(NC(=O)N(CCc2nc3ccccc3[nH]2)C2CCCC2)cc1 78.7%
CCCS(=O)(=O)N1CCc2cc(OC)c(OC)cc2C1 -3.49%
CCC(Sc1nc2cc(OC)c(OC)cc2c(=O)n1CCc1ccc(S(N)(=O)=O)cc1)C(=O)NCCOC (stereo unspecified) 16.7%
O=C(N/N=C/c1ccccn1)c1ccc([N+](=O)[O-])cc1 -24.2%
CN(C)c1ccc(CNc2ccc3c(c2)ncn3C(C)(C)C)cc1 -15.9%
COc1cccc(-n2nc(-c3ccnn3-c3cccc(Cl)c3)c(=O)n(C)c2=O)c1 -21.5%
CCOC(=O)c1cc2sccc2n1CC(=O)Nc1ccc(OC)cc1 -14.8%
Cc1cccc(-c2ocnc2C(=O)N2CCN(C(=O)c3cccs3)CC2)c1 -4.21%
CCOC(=O)c1c(C)nc2c(C)cccn12 -16.6%
CC(C)(C)C(=O)OCc1nc(-c2ccc3c(c2)OCCO3)cs1 9.21%
Cc1nn(C(C)(C)C)c(C)c1/C=N/OC(=O)Nc1ccc(Cl)c(Cl)c1 -12.2%
Nc1nc(CSC(=S)N2CCCCC2)nc(Nc2ccccc2)n1 -2.27%
NS(=O)(=O)c1ccc(NC2=CC(=O)C(=O)c3ccccc32)cc1 -43.6%
Cn1c(NC(=O)c2ccccc2NC(=O)C(C)(C)C)nc2ccccc21 -22.4%
